Screens from PubChem.
PAX8 reporter: PAX8 transcriptional activity inhibition; RMG-I TPO-luciferase reporter, SteadyGlo, 24 h; inhibition, % at 12.6 µM; actives 1.2% (n = 360,000); AID 652154;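 active = mean replicate inhibition at least 60% with every replicate also reaching 60%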;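 note: luciferase light reporting Pax8 driven TPO promoter activity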
PGC1a acetyl inh: PGC1a acetylation modulation, inhibitor mode; inhibition, % at 15.6 µM; actives 0.17% (n = 350,000); U2OS PGC1a acetylation, AlphaScreen anti-acetyl-lysine; with virally co-expressed GCN5 acetyltransferase;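 active = every replicate shows inhibition of at least 40%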
EWS-Fli block: blocks EWS/Fli oncoprotein-driven transcription | AID 651661 | A673 NR0B1-luciferase reporter, viability-normalised | inhibition, % at 12.6 µM | actives 0.67% (n = 350,000);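 active = mean inhibition of at least 50% after viability correction, with every replicate also passing that limit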;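 note: firefly luciferase signal divided by Alamar Blue viability fluorescence both relative to DMSO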
TRPM1 prom inh: MITF TRPM1 promoter inhibition in SK-MEL-5 cells | actives 0.83% (n = 330,000) | SK-MEL-5 TRPM1 promoter luciferase, 24 h | inhibition, % at 12.5 µM;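 active = mean inhibition across replicates of 60% or more, whatever share of single replicates reaches that level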
LGR2 inh: Drosophila LGR2 receptor signaling inhibition | HEK293 LGR2, CRE-luciferase, bursicon-stimulated, 4 h | inhibition, % at 9.99 µM | actives 0.35% (n = 380,000) | AID 720647;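 active = drop in luminescence signal, shown as inhibition above about 50% in the replicate tests, limit read from the data, passing the limit was not always enough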;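 note: agonist challenge used bursicon conditioned medium at about half maximal strength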
LMP1 NFkB inh: Epstein-Barr LMP1 NF-kappaB reporter inhibition; inhibition, % at 12.5 µM; LMP1-induced NF-kappaB luciferase reporter cells, luminescence; actives 0.69% (n = 350,000); in the data active = inhibition above about 41%
Of the large screens only hits and unclear results are named; the others gave an inactive call; ! = not active in a repeat. Sampled rows, rich in hits. Any-hit rate of the full collection: about 2.2%.

CC(=O)c1cccc(-c2csc3ncnc(Sc4nnnn4C)c23)c1	PAX8 reporter 114, LGR2 inh inconclusive (no result: PGC1a acetyl inh, TRPM1 prom inh, LMP1 NFkB inh)
C=CCn1c(SCC(=O)c2[nH]c(C)c(C(=O)OCC)c2C)nc2scc(-c3ccccc3)c2c1=O	none (no result: PGC1a acetyl inh)
CNC[C@@H]1Oc2ccc(NC(=O)NC(C)C)cc2CC(=O)N([C@H](C)CO)C[C@@H]1C	none (no result: TRPM1 prom inh, LMP1 NFkB inh)
Cn1c(-c2ccccc2)c(C(=O)CCl)c2ccccc21	TRPM1 prom inh 92 (no result: LGR2 inh)
COc1ccc2c(C)cc(=O)oc2c1	none
CN(C(=O)COC(=O)/C=C/c1ccc(F)cc1)c1c(N)n(Cc2ccccc2)c(=O)[nH]c1=O	none (no result: PGC1a acetyl inh)
CC(=O)c1ccccc1OCC(=O)Nc1cccc(S(=O)(=O)N2CCCC2)c1	LMP1 NFkB inh 46
CS(=O)(=O)N1[C@@H]2c3ccc(-c4cccc(F)c4)c(=O)n3C[C@@H]2[C@@H](CO)[C@@H]1C(=O)NC1CCC1	none (no result: PGC1a acetyl inh, TRPM1 prom inh, LMP1 NFkB inh)
O=C(O)c1cccc(N/N=C/c2cccc3ccccc23)c1	TRPM1 prom inh 81, LMP1 NFkB inh 48
COc1cc2c(oc(=O)c3cc(C)cc(OC)c32)c2c(C3OC(C)C(O)C(C)(O)C3O)ccc(O)c12 (configuration not stated)	TRPM1 prom inh 65.1, LMP1 NFkB inh 77.6 (no result: PAX8 reporter)
Cc1noc2ncnc(N3CCCC3)c12	none
COc1ccc(-c2n(Cc3ccccc3)c3ccccc3[n+]2Cc2ccccc2)cc1	PAX8 reporter 89, TRPM1 prom inh 80 (no result: PGC1a acetyl inh)
S=C1Nc2ccccc2CS1	none (no result: PGC1a acetyl inh, TRPM1 prom inh)
COc1cccc(CN(C)C(=O)C(CCSC)NS(=O)(=O)c2ccc3c(c2)OCCO3)c1OC (configuration not stated)	PAX8 reporter 70
COc1ccc(-c2cc(C(=O)N3CCCCCC3)no2)cc1	none (no result: PGC1a acetyl inh)
Nc1nccc(-c2cc(-c3ccc(Cl)cc3Cl)no2)n1	LGR2 inh 60
COc1ccc(CNC(=O)COc2ccc(C(=O)c3ccc(F)cc3)cc2)cc1	none (no result: PGC1a acetyl inh)
COc1cc(-c2ccc3oc(-c4ccsc4)cc(=O)c3c2)cc(OC)c1OC	LGR2 inh 64.1
CCCCn1c(CN2CCN(c3cccc(Cl)c3)CC2)nc2c1c(=O)[nH]c(=O)n2C	EWS-Fli block 58 (no result: PAX8 reporter)
C[C@@H]1CN([C@H](C)CO)C(=O)Cc2cc(NC(=O)Nc3ccccc3)ccc2O[C@@H]1CN(C)C(=O)NC1CCCCC1	none (no result: TRPM1 prom inh, LMP1 NFkB inh)
CCC(C)Sc1cc(-c2nc3ccccn3c2NC2CCCCC2)ccc1OC (configuration not stated)	LGR2 inh 53.4!
CN(C(=O)COC(=O)c1cc(-c2ccc(Cl)s2)nc2ccccc12)C1CCS(=O)(=O)C1 (configuration not stated)	none
CCOc1ccc(S(=O)(=O)N(C)c2ccc(OCC(=O)N3c4ccc(C)cc4C4CN(C)CCC43)cc2)cc1 (configuration not stated)	PGC1a acetyl inh 75
O=C(Nc1cccnc1)c1cc(-c2ccc(Cl)c(Cl)c2)on1	none (no result: PGC1a acetyl inh)
O=C(C[C@H]1C[C@@H]2c3cc(NC(=O)C4CCOCC4)ccc3O[C@@H]2[C@@H](CO)O1)NCc1ccc(Oc2ccccc2)cc1	PAX8 reporter 78 (no result: TRPM1 prom inh, LMP1 NFkB inh)
COc1ccc(CN(C)C[C@@H]2Oc3c(NC(=O)NC4CCCCC4)cccc3C(=O)N([C@H](C)CO)C[C@H]2C)cc1	none (no result: TRPM1 prom inh, LMP1 NFkB inh)
Cc1ccc(C(=O)NCCc2cccs2)cc1	EWS-Fli block 64, LGR2 inh 75, LMP1 NFkB inh 64
COc1cccc(S(=O)(=O)Nc2ccc3c(c2)[C@@H]2C[C@H](CC(=O)N[C@@H](C)c4ccccc4)O[C@@H](CO)[C@@H]2O3)c1	none (no result: TRPM1 prom inh, LMP1 NFkB inh)
O=C(NCc1ccccc1)C1(C(F)(F)F)CC(CCCO)CCCO1 (configuration not stated)	none (no result: PGC1a acetyl inh)
